# In patent US20140271602, “NUCLEOTIDE-SPECIFIC RECOGNITION SEQUENCES FOR DESIGNER TAL EFFECTORS” (THE BROAD INSTITUTE INC., published 2014):
# Molecular target: T1, TALE1-HN (CACNA1C site 1 activator) (Xanthomonas (engineered), UniProt P14727 SEQ:1-983)
# T1 chain: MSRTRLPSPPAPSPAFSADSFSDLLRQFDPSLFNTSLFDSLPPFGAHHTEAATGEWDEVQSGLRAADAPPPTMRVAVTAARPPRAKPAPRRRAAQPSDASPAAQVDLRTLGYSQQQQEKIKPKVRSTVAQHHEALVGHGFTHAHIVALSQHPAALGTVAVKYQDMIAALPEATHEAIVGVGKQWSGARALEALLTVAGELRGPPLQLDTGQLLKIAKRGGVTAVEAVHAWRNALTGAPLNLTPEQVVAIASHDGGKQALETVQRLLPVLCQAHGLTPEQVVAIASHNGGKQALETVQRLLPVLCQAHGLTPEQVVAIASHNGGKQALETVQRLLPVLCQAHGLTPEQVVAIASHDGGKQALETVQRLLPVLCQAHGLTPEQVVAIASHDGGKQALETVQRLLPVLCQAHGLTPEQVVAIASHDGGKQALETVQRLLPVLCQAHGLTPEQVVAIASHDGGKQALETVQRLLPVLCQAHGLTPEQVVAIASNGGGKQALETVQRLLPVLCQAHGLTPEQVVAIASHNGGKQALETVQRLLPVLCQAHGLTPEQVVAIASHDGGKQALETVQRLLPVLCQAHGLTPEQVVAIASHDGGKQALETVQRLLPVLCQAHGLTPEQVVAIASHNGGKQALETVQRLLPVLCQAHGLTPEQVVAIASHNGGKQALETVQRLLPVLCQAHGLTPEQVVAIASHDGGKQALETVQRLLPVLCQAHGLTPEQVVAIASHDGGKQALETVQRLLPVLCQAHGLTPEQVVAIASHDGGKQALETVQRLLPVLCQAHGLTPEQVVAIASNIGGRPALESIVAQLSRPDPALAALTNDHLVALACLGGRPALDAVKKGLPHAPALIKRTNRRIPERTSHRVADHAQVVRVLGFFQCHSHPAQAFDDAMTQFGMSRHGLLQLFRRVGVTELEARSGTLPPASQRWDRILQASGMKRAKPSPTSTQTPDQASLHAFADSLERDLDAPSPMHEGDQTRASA
# Assay: cell_activity; luciferase reporter
# Settings: tags: VP64, 2A-GFP; dsDNA, one strand shown
# Protocol: TALEs using NN, NK, NH, and HN as the G-targeting RVD were synthesized to target two distinct 18 bp target sites in the human CACNA1C locus. Changes in mRNA are measured using qRT-PCR as described previously. VP64, VP64 transcription activation domain. All results are collected from three independent experiments in HEK 293FT cells. Error bars indicate s.e.m.; n=3. FIG. 19(b) discloses SEQ ID NOS 63 and 62, respectively, in order of appearance.
# To determine whether NH and HN are suitable replacements for NN as the G-specific RVD, specificity and activity strength of NN, NK, NH, and HN were directly compared. Two 18 bp targets within the CACNA1C locus in the human genome were chosen and four TALEs for each target were constructed, using NN, NK, NH, or HN as the G-targeting RVD (FIG. 19a). […] For each CACNA1C target site, four luciferase reporters were constructed: wild type genomic target, and wild type target with 2, 4, or all guanines mutated into adenines (FIG. 19a, G-to-A reporters), and compared the activity of each TALE using these reporters (FIG. 19a). […] Thus, focus was placed on the RVDs NN, NK, and NH in subsequent experiments to assess their usefulness in modulating transcription at endogenous human genome targets.
row,Sequence,binding signal
1,TCAACCCCTGCCGGCCCA,30.8 % reduction vs wild-type site
